Results filed as inconclusive are left out. Where a structure was tested more than once in an assay, its records may differ in their call. Active and inactive are the calls of the source. How the source made its calls, unless noted: active means hit-call score of the fitted dose curve at least 0.9, where 1 is the maximum; inactive means score below 0.9.
How the values were obtained:
[1] = target: Retinoic acid receptor RXR-alpha (Homo sapiens) (UniProt P19793); assay: ATG_RXRa_TRANS: Attagene TRANS-FACTORIAL HepG2 Assay for human Retinoid X Receptor alpha (RXRa) (AID 2283012; active means hit-call score of the fitted dose curve at least 0.9, where 1 is the maximum)
Retinoic acid receptor RXR-alpha (Homo sapiens), sequence (P19793 whole entry, looked up, the tested form may be a part): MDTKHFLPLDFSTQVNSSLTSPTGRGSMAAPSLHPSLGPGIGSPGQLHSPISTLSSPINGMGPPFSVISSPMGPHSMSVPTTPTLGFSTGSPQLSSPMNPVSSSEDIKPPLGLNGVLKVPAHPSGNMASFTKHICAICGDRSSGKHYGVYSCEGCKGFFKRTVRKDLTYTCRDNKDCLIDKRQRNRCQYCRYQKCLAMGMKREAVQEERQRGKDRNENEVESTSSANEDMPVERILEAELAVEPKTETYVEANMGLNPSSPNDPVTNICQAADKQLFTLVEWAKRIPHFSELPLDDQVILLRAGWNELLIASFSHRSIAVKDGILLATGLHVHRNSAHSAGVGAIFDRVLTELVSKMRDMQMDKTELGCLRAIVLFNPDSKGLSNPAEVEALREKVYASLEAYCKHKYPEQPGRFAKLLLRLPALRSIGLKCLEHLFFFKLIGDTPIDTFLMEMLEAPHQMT
How it was run: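 Cells (HepG2) carried transiently transfected GAL4-responsive reporter units. Following a 24 h chemical incubation, reporter mRNA induction was read via RT-PCR fragment analysis; DMSO served as negative control and baseline.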

[2] = target: human Retinoid X Receptor beta (RXRb), RXRB (gene 6257) (UniProt P28702); assay: ATG_RXRb_TRANS: Attagene TRANS-FACTORIAL HepG2 Assay for human Retinoid X Receptor beta (RXRb) (AID 2283013; active means hit-call score of the fitted dose curve at least 0.9, where 1 is the maximum)
human Retinoid X Receptor beta (RXRb), RXRB (gene 6257), sequence (P28702 whole entry, looked up): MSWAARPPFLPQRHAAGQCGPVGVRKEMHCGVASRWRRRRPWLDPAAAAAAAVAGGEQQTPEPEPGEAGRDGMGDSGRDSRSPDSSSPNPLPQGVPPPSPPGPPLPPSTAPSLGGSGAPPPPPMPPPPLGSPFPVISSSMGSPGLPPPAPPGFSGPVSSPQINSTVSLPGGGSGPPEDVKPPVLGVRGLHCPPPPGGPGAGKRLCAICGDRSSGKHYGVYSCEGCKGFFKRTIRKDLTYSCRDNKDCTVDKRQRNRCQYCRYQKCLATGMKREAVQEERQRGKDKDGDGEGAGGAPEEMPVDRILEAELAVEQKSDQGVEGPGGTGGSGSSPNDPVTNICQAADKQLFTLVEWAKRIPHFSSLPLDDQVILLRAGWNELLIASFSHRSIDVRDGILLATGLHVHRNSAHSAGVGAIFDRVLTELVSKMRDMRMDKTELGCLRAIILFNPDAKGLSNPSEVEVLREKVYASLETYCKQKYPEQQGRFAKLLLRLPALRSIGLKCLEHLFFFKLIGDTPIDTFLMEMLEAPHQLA
How it was run: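 Multiplexed TRANS reporter assay in HepG2; 24 h dosing; reporter mRNA by RT-PCR/CE fluorescence; gain-of-signal relative to DMSO.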

[3] = read-out: E-selectin (Homo sapiens) (UniProt P16581); assay: BSK_3C_Eselectin: BioMAP Diversity Plus: 3C Assay for Eselectin Biomarker Activity (AID 2283015); conditions: primary human endothelial cells (HUVEC); actives raise or lower the signal
How it was run: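 Primary human umbilical vein endothelial cells (3C system) were dosed with chemical and cell-surface E-selectin measured by ELISA 24 h later. Bidirectional curve fitting used DMSO as negative control and baseline.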

[4] = read-out: Monocyte Chemoattractant Protein-1 (MCP1), CCL2 (gene 6347); assay: BSK_3C_MCP1: BioMAP Diversity Plus: 3C Assay for Monocyte Chemoattractant Protein-1 (MCP1) Biomarker Activity (AID 2283017); conditions: primary human endothelial cells (HUVEC); actives raise or lower the signal
How it was run: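 Primary human umbilical vein endothelial cells (3C system) were exposed to test chemical for 24 h, after which MCP-1 was quantified by ELISA. Activity was fitted bidirectionally against DMSO as negative control and baseline.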

[5] = read-out: Monocyte Chemoattractant Protein-1 (MCP1), CCL2 (gene 6347); assay: BSK_4H_MCP1: BioMAP Diversity Plus: 4H Assay for Monocyte Chemoattractant Protein-1 (MCP1) Biomarker Activity (AID 2283018); conditions: primary human endothelial cells (HUVEC); actives raise or lower the signal
How it was run: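 Readout: MCP-1 ELISA on compound-treated HUVEC, sampled 24 h post-dosing. Baseline and negative control DMSO; bidirectional fit. Overt toxicity checked alongside by sulforhodamine B protein staining at time of biomarker measurement.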

[6] = read-out: Human Leukocyte Antigen - DR isotype (HLADR), HLA-DRA (gene 3122); assay: BSK_3C_HLADR: BioMAP Diversity Plus: 3C Assay for Human Leukocyte Antigen - DR isotype (HLADR) Biomarker Activity (AID 2283019); conditions: primary human endothelial cells (HUVEC); actives raise or lower the signal
How it was run: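 Primary human umbilical vein endothelial cells (3C system) were dosed with compound and cell-surface HLA-DR was quantified by ELISA at 24 h. Activity was fitted bidirectionally against DMSO as negative control and baseline.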

[7] = read-out: Interleukin-8 (IL8), CXCL8 (gene 3576); assay: BSK_3C_IL8: BioMAP Diversity Plus: 3C Assay for Interleukin-8 (IL8) Biomarker Activity (AID 2283020); conditions: primary human endothelial cells (HUVEC); actives raise or lower the signal
How it was run: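 Human vascular endothelial cells (umbilical vein) in the 3C system; IL-8 level detected by ELISA at 24 h post-dose, with DMSO as baseline.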

[8] = read-out: Monokine induced gamma interferon (MIG), CXCL9 (gene 4283); assay: BSK_3C_MIG: BioMAP Diversity Plus: 3C Assay for Monokine induced gamma interferon (MIG) Biomarker Activity (AID 2283021); conditions: primary human endothelial cells (HUVEC); actives raise or lower the signal;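 on AC50: MIG protein level measured by immunoassay in the treated endothelial cultures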
How it was run: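 After 24 h of treatment, human umbilical vein endothelial cultures (3C system) had their MIG biomarker level determined by ELISA, with DMSO serving as negative control.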

[9] = BSK_3C_SRB: Viability Assessment in the BioMAP Diversity Plus: 3C Assay (AID 2283023); conditions: primary human endothelial cells (HUVEC);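 further: fitted both ways against DMSO so a hit may be signal rise or drop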
How it was run: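 Primary human umbilical vein endothelial cells in the 3C system were read 24 h after compound dosing. Total protein was stained with 0.1% sulforhodamine B after 10% TCA fixation and read at 560 nm, with bidirectional fitting against DMSO as baseline.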

[10] = read-out: Matrix Metallopeptidase 1 (MMP1), MMP1 (gene 4312); assay: BSK_BE3C_MMP1: BioMAP Diversity Plus: BE3C Assay for Matrix Metallopeptidase 1 (MMP1) Biomarker Activity (AID 2283024); conditions: primary human bronchial epithelial cells; actives raise or lower the signal
How it was run: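 Dose cells, wait 24 h, run MMP1 ELISA; cells are human bronchial epithelial primaries. Both increases and decreases relative to DMSO counted.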

[11] = BSK_3C_Vis: BioMAP Diversity Plus: 3C Assay for Morphology Visualization (AID 2283025); conditions: primary human endothelial cells (HUVEC);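 further: fitted both ways so gain or loss versus DMSO counts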;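 on AC50: light microscopy image of cell morphology used as background control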
How it was run: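 Endothelial cells from human umbilical vein were treated with test chemicals for 24 h and inspected by light microscopy for changes in cell conformation.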

[12] = read-out: Pselectin, SELP (gene 6403); assay: BSK_4H_Pselectin: BioMAP Diversity Plus: 4H Assay for Pselectin Biomarker Activity (AID 2283026); conditions: primary human endothelial cells (HUVEC); actives raise or lower the signal
How it was run: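 Human vascular endothelium from umbilical vein; P-selectin measured by ELISA at 24 h post-dose, with cytotoxicity checked by sulforhodamine B total-protein staining in parallel cultures (0.1% SRB after 10% TCA fixation, read at 560 nm).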

[13] = read-out: Thrombomodulin, THBD (gene 7056); assay: BSK_3C_Thrombomodulin: BioMAP Diversity Plus: 3C Assay for Thrombomodulin Biomarker Activity (AID 2283029); conditions: primary human endothelial cells (HUVEC); actives raise or lower the signal
How it was run: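 Thrombomodulin ELISA, human primary HUVEC, 24 h post-dose; data fitted in both directions relative to DMSO.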

[14] = read-out: Urokinase-type plasminogen activator receptor (uPAR), PLAUR (gene 5329); assay: BSK_4H_uPAR: BioMAP Diversity Plus: 4H Assay for Urokinase-type plasminogen activator receptor (uPAR) Biomarker Activity (AID 2283030); conditions: primary human endothelial cells (HUVEC); actives raise or lower the signal
How it was run: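 Primary human umbilical vein endothelial cells were exposed to chemical for 24 h before cell-surface uPAR was quantified by ELISA. Activity was fitted bidirectionally against the DMSO negative control baseline.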

[15] = read-out: Vascular endothelial growth factor receptor 2 (Homo sapiens) (UniProt P35968); assay: BSK_4H_VEGFRII: BioMAP Diversity Plus: 4H Assay for Vascular endothelial growth factor receptor 2 (VEGFR2) Biomarker Activity (AID 2283031); conditions: primary human endothelial cells (HUVEC); actives raise or lower the signal;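 on AC50: cell-surface VEGFR2 protein level quantified by ELISA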
How it was run: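 Primary human umbilical vein endothelial cells in the BioMAP 4H system were dosed with test chemical, and 24 h later VEGFRII was measured by ELISA. Activity was fitted bidirectionally against DMSO as negative control and baseline.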

[16] = target: human Thyroid Receptor alpha (THRa1), THRA (gene 7067) (UniProt P10827); assay: ATG_THRa1_TRANS: Attagene TRANS-FACTORIAL HepG2 Assay for human Thyroid Receptor alpha (THRa1) (AID 2283014; active means hit-call score of the fitted dose curve at least 0.9, where 1 is the maximum)
human Thyroid Receptor alpha (THRa1), THRA (gene 7067), sequence (P10827 whole entry, looked up, the tested form may be a part): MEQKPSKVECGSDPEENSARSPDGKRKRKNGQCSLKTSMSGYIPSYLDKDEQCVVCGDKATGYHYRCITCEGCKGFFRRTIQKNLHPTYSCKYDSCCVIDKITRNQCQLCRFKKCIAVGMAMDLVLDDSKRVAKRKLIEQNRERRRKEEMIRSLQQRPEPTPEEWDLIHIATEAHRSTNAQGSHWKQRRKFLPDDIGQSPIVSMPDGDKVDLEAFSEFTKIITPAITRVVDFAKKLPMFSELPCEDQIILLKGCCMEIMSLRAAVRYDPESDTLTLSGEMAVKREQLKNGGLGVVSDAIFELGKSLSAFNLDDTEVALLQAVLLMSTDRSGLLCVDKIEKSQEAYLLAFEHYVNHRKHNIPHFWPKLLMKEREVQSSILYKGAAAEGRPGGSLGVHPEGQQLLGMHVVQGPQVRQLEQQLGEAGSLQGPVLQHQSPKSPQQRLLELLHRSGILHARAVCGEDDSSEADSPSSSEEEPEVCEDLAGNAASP
How it was run: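 HepG2 cells transiently transfected with multiplexed GAL4-UAS reporter units for exogenous chimeric THRa1-Gal4; reporter mRNA measured 24 h after dosing by RT-PCR, 6-FAM labelling, HpaI digestion and capillary electrophoresis. Gain-of-signal fitted versus DMSO baseline.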

[17] = read-out: Interleukin-1 alpha (IL1a), IL1A (gene 3552); assay: BSK_BE3C_IL1a: BioMAP Diversity Plus: BE3C Assay for Interleukin-1 alpha (IL1a) Biomarker Activity (AID 2283016); conditions: primary human bronchial epithelial cells; actives raise or lower the signal
How it was run: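 Cultures of primary human bronchial epithelial cells receive test chemical. After 24 h, IL-1a is quantified by ELISA, while parallel wells are fixed in TCA and SRB-stained for total protein. Changes in either direction are fitted relative to DMSO.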

[18] = target: human Vitamin D Receptor (VDR), VDR (gene 7421) (UniProt P11473); assay: ATG_VDR_TRANS: Attagene TRANS-FACTORIAL HepG2 Assay for human Vitamin D Receptor (VDR) (AID 2283022; active means hit-call score of the fitted dose curve at least 0.9, where 1 is the maximum)
human Vitamin D Receptor (VDR), VDR (gene 7421), sequence (P11473 whole entry, looked up, the tested form may be a part): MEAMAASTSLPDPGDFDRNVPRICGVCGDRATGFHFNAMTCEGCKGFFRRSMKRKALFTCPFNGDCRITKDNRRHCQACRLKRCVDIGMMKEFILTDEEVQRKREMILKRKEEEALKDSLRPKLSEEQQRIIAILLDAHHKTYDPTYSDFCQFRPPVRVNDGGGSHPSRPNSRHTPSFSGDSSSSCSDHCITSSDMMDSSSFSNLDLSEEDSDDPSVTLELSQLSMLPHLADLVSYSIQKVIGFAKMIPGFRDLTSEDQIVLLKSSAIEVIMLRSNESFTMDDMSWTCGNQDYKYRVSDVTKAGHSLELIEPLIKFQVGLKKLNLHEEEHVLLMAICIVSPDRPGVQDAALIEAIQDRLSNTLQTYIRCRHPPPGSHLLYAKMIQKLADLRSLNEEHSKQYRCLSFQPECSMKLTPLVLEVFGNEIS
How it was run: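 HepG2 cells were transiently transfected with multiple GAL4-UAS reporter units, so signal reflects exogenous chimeric receptor-Gal4 activity. After 24 h compound exposure, reporter mRNA was measured by RT-PCR, fluorescent labelling and capillary electrophoresis, fitted for gain of signal versus DMSO.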

[19] = BSK_4H_SRB: Viability Assessment in the BioMAP Diversity Plus: 4H Assay (AID 2283027); conditions: primary human endothelial cells (HUVEC);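 further: cells exposed to compound for 24 h before staining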
How it was run: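 Human umbilical vein endothelial cells, 24 h after chemical dosing; total protein measured by 0.1% sulforhodamine B staining after 10% TCA fixation, read at 560 nm. Bidirectional fitting against DMSO.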

[20] = BSK_BE3C_SRB: Viability Assessment in the BioMAP Diversity Plus: BE3C Assay (AID 2283028); conditions: primary human bronchial epithelial cells;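 on AC50: fitted both ways so AC50 may mark signal gain or loss versus DMSO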
How it was run: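 Human primary bronchial epithelial cells were exposed to test chemicals for 24 h. Total protein in parallel cultures was then measured by staining with 0.1% sulforhodamine B after 10% TCA fixation, with absorbance read at 560 nm. Activity was fitted bidirectionally against DMSO.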

Measured: AC50

E-selectin (Homo sapiens), sequence (P16581 whole entry, looked up): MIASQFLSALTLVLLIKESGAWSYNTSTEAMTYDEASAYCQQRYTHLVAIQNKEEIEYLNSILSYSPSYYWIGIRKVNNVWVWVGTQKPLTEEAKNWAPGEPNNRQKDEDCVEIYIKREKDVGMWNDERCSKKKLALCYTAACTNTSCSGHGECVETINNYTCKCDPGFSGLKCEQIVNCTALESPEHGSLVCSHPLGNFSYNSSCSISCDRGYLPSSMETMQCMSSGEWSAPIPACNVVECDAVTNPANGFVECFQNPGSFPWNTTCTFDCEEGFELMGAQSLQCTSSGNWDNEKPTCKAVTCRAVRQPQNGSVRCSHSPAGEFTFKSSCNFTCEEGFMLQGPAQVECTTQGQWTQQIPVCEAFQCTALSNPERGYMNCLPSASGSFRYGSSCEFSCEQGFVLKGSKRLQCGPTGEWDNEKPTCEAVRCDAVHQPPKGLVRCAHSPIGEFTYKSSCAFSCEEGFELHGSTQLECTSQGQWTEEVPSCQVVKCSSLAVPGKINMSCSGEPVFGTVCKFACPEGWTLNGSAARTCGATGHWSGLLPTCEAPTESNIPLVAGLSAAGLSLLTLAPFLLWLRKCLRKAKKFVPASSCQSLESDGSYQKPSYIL

CCCCCCCCC(=O)O
active: [2] 65.3 µM
inactive: [1] | [2] | [3] | [4] | [5] | [6] | [7] | [8] | [9] | [10] | [11] | [12] | [13] | [14] | [15]

NCC(F)(F)C(F)(F)C(F)(F)C(F)(F)C(F)(F)C(F)(F)C(F)(F)F
inactive: [1] | [2] | [16] | [3] | [17] | [4] | [5] | [6] | [7] | [8] | [18] | [9] | [10] | [12] | [19] | [20] | [13] | [14] | [15]
active: [15] 7.22 µM

ClC1=C(Cl)C(Cl)(Cl)C(Cl)=C1Cl
inactive: [1] | [2] | [16] | [18] | [15]
active: [2] 17.5 µM | [3] 7.17 µM | [17] 8.21 µM | [4] 7.92 µM | [5] 7.06 µM | [6] 4.6 µM | [7] 9.46 µM | [8] 10.5 µM | [9] 5.75 µM | [10] 10.7 µM | [11] 7.95 µM | [12] 5.42 µM | [20] 6.99 µM | [13] 10.3 µM | [14] 5.91 µM

CC(C)(C)c1ccc(O)c(C(C)(C)C)c1
inactive: [18] | [13] | [15]
active: [1] 7.27 µM | [2] 3.2 µM | [16] 11.1 µM | [3] 10.3 µM | [4] 11.7 µM | [5] 10 µM | [6] 8.06 µM | [7] 12.9 µM | [8] 14.7 µM | [9] 9.68 µM | [10] 32.4 µM | [11] 6.71 µM | [12] 7.52 µM | [14] 10.6 µM

CC(=O)CC(C)(C)O
not listed: [17]
inactive: all other assays above

c1ccc2c(c1)ccc1ccccc12
active: [2] 44.9 µM
not listed: [17] | [19] | [20]
inactive: all other assays above

From PubChem BioAssay (EPA / NIEHS)
